Screens as filed in PubChem.
Compounds with a hit are over-represented: about 27% of the library has one in this group of screens.
EphB4 antag – antagonists of human EphB4-ephrin-B2 interaction; P54760; EphB4 LBD / TNYL-RAW-Alexa532 peptide, fluorescence polarization; inhibition, % at 7 µM; 97,000 tested, 0.15% active; AID 720;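 active = inhibition above the screen-wide mean inhibition plus 3 SD, cut at about 15% in these data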;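 also: 0% = DMSO wells and 100% = excess unlabeled TNYL-RAW peptide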
CYP2C19 activ – activators of human cytochrome P450 2C19; 96,000 tested, under 10 active; activation factor at 5 µM; recombinant CYP2C19, luciferin-H EGE luminescence; stronger effect = higher value; 0 = fully inhibited enzyme, 1 = untreated enzyme; AID 1025;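 active = activation factor of at least 2 at 5 µM in the primary screen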;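 also: 0 = wells with 2.5 mM tranylcypromine and 1 = vehicle-only wells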
CYP2C19 inhib – human CYP2C19 inhibition; P33261; CYP2C19 Supersomes, luciferin-H EGE luminescence, 30 min; inhibition, % at 5 µM; 96,000 tested, 21% active; AID 778;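 active = CYP2C19 inhibition above a set limit at 5 µM in the primary screen, cut at about 50% in these data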;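 also: plate controls were negative control wells for no effect and 2.5 mM tranylcypromine positive control for full effect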
CYP2C9 inhib – human CYP2C9 inhibition | P11712 | CYP2C9 Supersomes, luciferin-H conversion, luminescence | inhibition, % at 5 µM | 96,000 tested, 20% active;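 active = blocking of liver enzyme CYP2C9 beyond about 50% at 5 µM, limit read from the data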
Target sequence (P11712 whole entry, looked up): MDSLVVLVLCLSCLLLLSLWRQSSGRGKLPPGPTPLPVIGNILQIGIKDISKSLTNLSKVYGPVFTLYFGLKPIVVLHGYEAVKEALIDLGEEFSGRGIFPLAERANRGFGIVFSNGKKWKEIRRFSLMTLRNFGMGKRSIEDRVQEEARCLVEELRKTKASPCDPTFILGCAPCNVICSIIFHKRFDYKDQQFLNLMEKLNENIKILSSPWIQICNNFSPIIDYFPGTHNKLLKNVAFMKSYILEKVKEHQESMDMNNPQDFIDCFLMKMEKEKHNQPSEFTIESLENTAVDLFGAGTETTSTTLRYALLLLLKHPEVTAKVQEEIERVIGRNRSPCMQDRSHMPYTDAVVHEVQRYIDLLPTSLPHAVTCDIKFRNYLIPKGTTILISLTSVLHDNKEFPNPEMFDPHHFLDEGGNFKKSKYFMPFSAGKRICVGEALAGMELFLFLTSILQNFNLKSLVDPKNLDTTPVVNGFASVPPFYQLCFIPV
CYP2C9 act – increases human cytochrome P450 2C9 activity | P11712 | recombinant CYP2C9, luciferin-H conversion, luminescence; stronger effect = higher value; factor 1 = untreated enzyme, 0 = blocked | activation factor at 5 µM | 96,000 tested, 1.4% active | AID 1024;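 active = activation factor of 2 or more for CYP2C9 at a 5 µM dose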;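 also: 0 = sulfaphenazole-blocked wells and 1 = vehicle-only wells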
Numbers without * were called inactive; nt = no result shown.

SMILES | EphB4 antag | CYP2C19 activ | CYP2C19 inhib | CYP2C9 inhib | CYP2C9 act
c1ccc(Nc2nn[nH]n2)cc1 | nt | 1.1 | -12 | -13 | 1.1
COC(=O)c1ccccc1NC(=O)N1CCN(C(=O)c2ccco2)CC1 | nt | 0.5 | 52* | 1 | 1
CCCCNC(=O)c1onc(CSc2cccc(F)c2)c1C(=O)O | 5 | 0.9 | 9 | 66* | 0.3
CC1CCCC/C1=N\NS(=O)(=O)c1ccc(Br)cc1 (stereo not given) | -2 | 0.7 | 26 | 51* | 0.5
CCCCNC(=O)COC(=O)c1cc(S(=O)(=O)N2CCCCCC2)ccc1OC | 1 | 0.4 | 55* | 48 | 0.5
COc1ccccc1C(=O)Nc1nnc(-c2ccco2)s1 | -2 | 0.7 | 33 | -33 | 1.3
CCn1nnc(NC(=O)COc2cc(C)ccc2C(C)C)n1 | -1 | 0.7 | 32 | 2 | 1
CN1c2ccsc2C(O)=C(C(=S)Nc2ccccc2)S1(=O)=O | -1 | 0.9 | 12 | 78* | 0.2
CCOC(=O)c1c(NC(=O)CSc2n[nH]c(-c3ccco3)n2)sc(C)c1C | -2 | 0.6 | 37 | 88* | 0.1
CCC(=O)Nn1c(C)nnc1C | -8 | 1.1 | -9 | -9 | 1.1
CC(=O)Nc1cc2c(cc1C(=O)c1ccccc1)OCCO2 | 6 | 0.7 | 30 | 6 | 0.9
COC(=O)C1=C(N)Oc2cc(C)n(CC3CCCO3)c(=O)c2C1c1ccc(Cl)cc1 (stereo not given) | -6 | 0.3 | 67* | 57* | 0.4
CCc1ccc2[nH]c(=O)c(C(c3nnnn3Cc3ccccc3)N3CCOCC3)cc2c1 (stereo not given) | 0 | 1 | 1 | 45 | 0.5
CN1CCc2nc(NC(=O)c3cccc(S(=O)(=O)N4CCc5ccccc54)c3)sc2C1 | 5 | 1 | -2 | 27 | 0.7
Clc1ccc(-c2noc(CCCOc3ccccc3)n2)cc1 | 10 | 0.7 | 26 | 30 | 0.7
O=C(COC(=O)c1cccnc1)Nc1ccc(F)cc1 | -5 | 0.2 | 84* | 33 | 0.7
CCCc1nnc(SCc2ccc(OC)cc2)n1N | 2 | 0.5 | 51* | 14 | 0.9
CCC(C(=O)Nc1ccccc1C(=O)N1CCOCC1)N1C(=O)c2ccccc2C1=O (stereo not given) | 11 | 0.9 | 14 | 18 | 0.8
CCN(Cc1ccccc1)C(c1ccc(C)cc1)c1nnnn1C(C)(C)C (stereo not given) | 0 | 0.7 | 27 | 10 | 0.9
O=C(CC(=O)N1CCN(c2ccccn2)CC1)Nc1ccc2nc3n(c(=O)c2c1)CCCCC3 | -3 | 0.7 | 28 | 78* | 0.2
CC(C)CCNC(=O)CCS(=O)(=O)c1cccc2nonc12 | nt | 0.4 | 55* | -34 | 1.3
Cc1cc(C)n(CC(O)COCc2ccco2)n1 (stereo not given) | -4 | 0.7 | 29 | -4 | 1
CCn1c(SCC(=O)Nc2cccc(NC(=O)c3cccs3)c2)nnc1-c1ccncc1 | -1 | 0.7 | 31 | 72* | 0.3
O=C(c1cccc(F)c1)N1CCN(c2cccc(C(F)(F)F)c2)CC1 | 4 | 0.1 | 88* | 81* | 0.2
COc1ccc(CNC(=O)COC(=O)C2=COCCO2)cc1 | 6 | 0.6 | 39 | 8 | 0.9
Cc1ccccc1N(C)S(=O)(=O)c1ccc2[nH]cc(C(=O)NCC3CCCO3)c(=O)c2c1 (stereo not given) | nt | 0.5 | 53* | 91* | 0.1
CCCCCC/C(=N/O)c1ccccn1 | 3 | 0.8 | 20 | 28 | 0.7
C=CCNc1nc(N)c(C(=O)Nc2cc(C)on2)s1 | 7 | 0.9 | 8 | 3 | 1
O=C(CSc1nnc(-c2ccco2)n1Cc1ccccc1)NC(=O)NCc1ccccc1 | -5 | 0.4 | 62* | 30 | 0.7
